Our source for the growth values is PubChem BioAssay (NCI).

The panel holds about 83,000 compounds, 20% with a hit somewhere; the sample as a whole holds those more often.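 How to read the values: 0–100, growth inhibition (40 = 60% inhibited); 0, no net growth; -100 to 0, cell death (-40 = 40% of starting cells died; -100 = all dead).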 Unmarked numbers belong to inactive results. Activity calls are given as the source filed them. How the source made its calls: active means growth percent below 10; inactive means the rest.

Among the test systems are DU-145 prostate; K-562 leukemia; MDA-MB-231 breast; RXF 393 renal; SF-268 CNS; SF-295 CNS; SF-539 CNS; M14 melanoma; HCT-15 colon; HT29 colon; SNB-75 CNS; SNB-19 CNS; U251 CNS; PC-3 prostate; SK-MEL-5 melanoma; UACC-62 melanoma; LOX IMVI melanoma; SK-MEL-28 melanoma; MALME-3M melanoma.
Assay in all cases: NCI-60 one-dose screen, 48 h (100 = growth as untreated, 0 = no growth, -100 = all killed)
What all share (details): 10 µM unless noted

As for `CCc1nc2cc(/C=C/C(=O)NO)c(F)cc2c(=O)n1CCc1ccccc1`, the growth was 4.01% (active) in the assay with DU-145 prostate; 6.83% (active) in the assay on K-562 leukemia; 15.5% with MDA-MB-231 breast; -21.3% (active) in the assay on RXF 393 renal; 8.51% (active) in the assay on SF-268 CNS; 13.5% in the assay on SF-295 CNS. The growth is 1.7% (active) in the assay on SF-539 CNS; 3.41% (active) in the assay on M14 melanoma; 25.9% with HCT-15 colon; 13.2% in the assay on HT29 colon; 29.3% in the assay with SNB-75 CNS; 19.7% in the assay with SNB-19 CNS. For the same molecule, the growth with U251 CNS is 1.61% (active); with PC-3 prostate, 16.9%; with SK-MEL-5 melanoma it was -10.1% (active); in the assay with UACC-62 melanoma, -33.5% (active); in the assay on LOX IMVI melanoma, -57.8% (active); with SK-MEL-28 melanoma it was 20.3%.
Regarding `O=C(NO)c1ccc(Cn2c(=O)n(-c3ccccc3F)c(=O)c3ccccc32)cc1`, the growth in the assay with DU-145 prostate was 6.2% (active); in the assay with K-562 leukemia, 1.13% (active); in the assay with MDA-MB-231 breast it was 21.3%; with RXF 393 renal, -44.8% (active); in the assay with SF-268 CNS, 1.99% (active); with SF-295 CNS it was -44.3% (active). The growth is -12.8% (active) with SF-539 CNS; -22.6% (active) in the assay with M14 melanoma; 20.6% in the assay with HCT-15 colon; 9.88% (active) with HT29 colon; -3.9% (active) with SNB-75 CNS; 6.93% (active) with SNB-19 CNS. For the same molecule, the growth in the assay on U251 CNS is -85.3% (active); with PC-3 prostate, -33.6% (active); in the assay with SK-MEL-5 melanoma, -19.2% (active); in the assay on UACC-62 melanoma, -46.2% (active); in the assay on LOX IMVI melanoma it was -86.4% (active); in the assay on SK-MEL-28 melanoma, -21.5% (active).
Consider `CCc1nc2cc(/C=C/C(=O)NO)ccc2c(=O)n1CCc1ccc(F)cc1`, for which the growth in the assay with DU-145 prostate was -5.02% (active); in the assay on K-562 leukemia it was 4.68% (active); in the assay on MDA-MB-231 breast, -6.12% (active); in the assay with RXF 393 renal it was -29.5% (active); in the assay with SF-268 CNS, 9.29% (active); in the assay on SF-295 CNS, 10.4%. The growth with SF-539 CNS is 4.06% (active); in the assay on M14 melanoma it was 6.79% (active); in the assay with HCT-15 colon it was 24.7%; in the assay with HT29 colon, 8.3% (active); with SNB-75 CNS, 30.6%; in the assay with SNB-19 CNS it was 23.6%. Further, the growth in the assay on U251 CNS was -20.8% (active); in the assay with PC-3 prostate, 13.2%; in the assay on UACC-62 melanoma it was -28.8% (active); in the assay on LOX IMVI melanoma it was -73.2% (active); in the assay with SK-MEL-28 melanoma, 22.8%.
With `N#Cc1c(C(F)(F)F)cc(Nc2ccc3nc(NCCN4CCCC4)oc3c2)n2c1nc1ccccc12`, the growth in the assay with DU-145 prostate is 89%; in the assay with K-562 leukemia, 11.8%; in the assay with MDA-MB-231 breast, 32.7%; in the assay on RXF 393 renal, 55.4%; in the assay on SF-268 CNS, 78.8%; in the assay on SF-295 CNS, 74.7%. Besides, the growth in the assay with SF-539 CNS is 86.4%; with M14 melanoma, 84.4%; in the assay with HCT-15 colon, 56.6%; in the assay with HT29 colon, 5.45% (active); with SNB-75 CNS, 82.6%; in the assay with SNB-19 CNS, 85.2%. Further, the growth is 89% in the assay on U251 CNS; 52.1% with PC-3 prostate; 69.8% in the assay with SK-MEL-5 melanoma; 78.1% in the assay on UACC-62 melanoma; 62.3% with LOX IMVI melanoma; 72.8% in the assay on SK-MEL-28 melanoma.
In the case of `C=C1[C@@H](O)C[C@H]2C(C)(C)C[C@H](Cl)C[C@]2(C)[C@H]1C[C@H](O)[C@H]1CC(=O)NC1=O`, the growth in the assay with DU-145 prostate was -29.1% (active); in the assay on K-562 leukemia, 1.91% (active); in the assay on MDA-MB-231 breast, -31% (active); in the assay on RXF 393 renal, -63.2% (active); in the assay with SF-268 CNS, -20.8% (active); with SF-295 CNS it was -29.2% (active). Further, the growth with SF-539 CNS was -35.4% (active); in the assay with M14 melanoma, -75.5% (active); in the assay with HCT-15 colon it was -13.7% (active); in the assay on HT29 colon, -23.6% (active); in the assay with SNB-75 CNS, -37.2% (active); in the assay with SNB-19 CNS, -20.7% (active). In addition, the growth in the assay with U251 CNS was -16.8% (active); with PC-3 prostate it was -19% (active); in the assay on SK-MEL-5 melanoma it was -70.1% (active); in the assay with UACC-62 melanoma, -72.4% (active); with LOX IMVI melanoma it was -71.9% (active); in the assay on SK-MEL-28 melanoma it was -26.1% (active).
As for `CC1CCC(n2cnc3c(Cl)ncnc32)O1` (stereo unspecified), the growth in the assay with DU-145 prostate is 112%; in the assay on MALME-3M melanoma, 88.5%; with MDA-MB-231 breast it was 105%; with SF-268 CNS it was 105%; with SF-295 CNS, 95.5%; in the assay on SF-539 CNS, 97.5%. Besides, the growth with M14 melanoma was 93.8%; in the assay on HCT-15 colon, 103%; with HT29 colon it was 110%; in the assay on SNB-75 CNS, 91.9%; in the assay on U251 CNS, 102%; with PC-3 prostate, 89.6%. In addition, the growth with SK-MEL-5 melanoma was 91%; with LOX IMVI melanoma, 87.1%; with SK-MEL-28 melanoma, 109%.
As for `CCNCCNc1cc(-c2ccc(Cl)c(Cl)c2)c(C#N)c2nc3ccccc3n12`, the growth is -93.7% (active) with DU-145 prostate; -65.3% (active) in the assay on K-562 leukemia; -77.5% (active) with MDA-MB-231 breast; -91% (active) with RXF 393 renal; -79.6% (active) in the assay on SF-268 CNS; -92.3% (active) with SF-295 CNS. For the same molecule, the growth in the assay with SF-539 CNS was -87.5% (active); in the assay with M14 melanoma it was -73.8% (active); with HCT-15 colon it was -84% (active); in the assay with SNB-75 CNS, -88.4% (active); in the assay on SNB-19 CNS, -74.2% (active); in the assay with U251 CNS, -95.5% (active). Also, the growth with PC-3 prostate was -83% (active); in the assay with SK-MEL-5 melanoma it was -93.5% (active); in the assay with UACC-62 melanoma it was -74.2% (active); in the assay with LOX IMVI melanoma, -93.4% (active); in the assay with SK-MEL-28 melanoma, -81% (active).
Take `CCCC(=O)OCC1OC(n2cnc3c(=S)nc(N)[nH]c32)C(OC(=O)CCC)C1OC(=O)CCC` (stereo unspecified): the growth with DU-145 prostate is 27.3%; with MALME-3M melanoma, 29.9%; with MDA-MB-231 breast it was 38.9%; with SF-268 CNS, 38.8%; in the assay on SF-295 CNS, 19.8%; in the assay with SF-539 CNS it was 26.7%. Moreover, the growth in the assay with M14 melanoma is 13.9%; in the assay on HCT-15 colon, 50.2%; with HT29 colon it was 30.2%; in the assay on SNB-75 CNS, 34.8%; in the assay with SNB-19 CNS, 89.3%; with U251 CNS, 68.2%. Besides, the growth in the assay on PC-3 prostate is 76.1%; in the assay on SK-MEL-5 melanoma it was 42.8%; in the assay with LOX IMVI melanoma, 12%; in the assay on SK-MEL-28 melanoma it was 75.8%.
`N#Cc1c(-c2ccc(C(F)(F)F)cc2)cc(NCC2CCS(=O)(=O)CC2)n2c1nc1ccccc12`: the growth was 106% in the assay on DU-145 prostate; 90% in the assay with K-562 leukemia; 56.2% with MDA-MB-231 breast; 72.6% in the assay with RXF 393 renal; 82.4% in the assay with SF-268 CNS; 88.2% in the assay on SF-295 CNS. In addition, the growth was 82% in the assay with SF-539 CNS; 99.2% with M14 melanoma; 86.2% in the assay with HCT-15 colon; 75.7% in the assay with HT29 colon; 52.5% in the assay with SNB-75 CNS; 83.5% in the assay with SNB-19 CNS. For the same molecule, the growth in the assay with U251 CNS was 83.2%; in the assay on PC-3 prostate, 63.4%; in the assay with SK-MEL-5 melanoma, 77.7%; with UACC-62 melanoma, 80.8%; with LOX IMVI melanoma, 77.5%; in the assay with SK-MEL-28 melanoma, 95.8%.
Turning to `OCCNC(=S)Nc1ccc(-c2nc(N3C[C@H]4CC[C@@H](C3)O4)c3cccn3n2)cc1`, the growth in the assay with DU-145 prostate is 8.77% (active); in the assay on K-562 leukemia, 19.1%; in the assay with MDA-MB-231 breast it was 4.21% (active); with RXF 393 renal it was -31.4% (active); with SF-268 CNS, 9.25% (active); in the assay on SF-295 CNS, -34.3% (active). The growth in the assay on SF-539 CNS is -12.2% (active); in the assay with M14 melanoma, 5.27% (active); with HCT-15 colon, 13%; in the assay on HT29 colon, 20.1%; in the assay on SNB-75 CNS, -30.4% (active); with SNB-19 CNS it was 0.975% (active). Further, the growth with U251 CNS is 7.99% (active); with PC-3 prostate, 9.91% (active); in the assay on SK-MEL-5 melanoma, -34.8% (active); in the assay on LOX IMVI melanoma, 1.79% (active).
